Rows were chosen to be rich in hits. Some 32% of all compounds tested hit in one or more screens of this group.
CYP2C19 inh: blockers of cytochrome P450 2C19 activity – biochemical, luminescence, ADME assay, primary screen; P33261; CYP2C19 Supersomes, luciferin-H EGE luminescence, 30 min; hit rate 21% among 96,000; inhibition, % at 5 µM; AID 778, 2007;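 active means CYP2C19 inhibition above a set limit at 5 µM in the primary screen, cut at about 50% in these data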
Target sequence (P33261 whole entry, looked up): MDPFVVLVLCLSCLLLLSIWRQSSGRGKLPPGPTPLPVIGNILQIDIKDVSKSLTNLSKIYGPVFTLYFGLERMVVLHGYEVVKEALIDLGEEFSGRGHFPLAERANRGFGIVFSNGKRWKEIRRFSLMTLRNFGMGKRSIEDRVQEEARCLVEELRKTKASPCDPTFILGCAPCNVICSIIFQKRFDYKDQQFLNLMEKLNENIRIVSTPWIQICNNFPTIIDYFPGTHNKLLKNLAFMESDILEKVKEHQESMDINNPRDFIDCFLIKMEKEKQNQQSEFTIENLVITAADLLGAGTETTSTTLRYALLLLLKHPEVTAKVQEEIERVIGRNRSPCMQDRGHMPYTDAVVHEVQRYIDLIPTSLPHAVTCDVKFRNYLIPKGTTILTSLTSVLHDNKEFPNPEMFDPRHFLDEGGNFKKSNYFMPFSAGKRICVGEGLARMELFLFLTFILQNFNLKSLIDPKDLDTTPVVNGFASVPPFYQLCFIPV
CYP2C9 act: human CYP2C9 activators, primary screen, biochemical, luminescence; Cytochrome P450 2C9 (Homo sapiens), P11712; recombinant CYP2C9, luciferin-H conversion; active compounds read high; factor 1 = untreated enzyme, 0 = blocked; hit rate 1.4% among 96,000; activation factor at 5 µM;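 active means activation factor of 2 or more for CYP2C9 at a 5 µM dose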
PostGolgi ctrl: growth inhibition of yeast control strain, primary screen, counter-screen for post-Golgi transport modulator project; hit rate 5% among 98,000; efflux-deficient yeast background strain, growth absorbance A615, 16 h; AID 738, 2007; inhibition, % at 10 µM
CYP2C9 inhib: blockers of cytochrome P450 2C9 activity – biochemical, luminescence, ADME assay, primary screen; P11712; CYP2C9 Supersomes, luciferin-H conversion; inhibition, % at 5 µM; hit rate 20% among 96,000; AID 777, 2007;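 active means blocking of liver enzyme CYP2C9 beyond about 50% at 5 µM, limit read from the data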
CYP2C19 act: human CYP2C19 activators, primary screen, biochemical, luminescence; recombinant CYP2C19, luciferin-H EGE luminescence; active compounds read high; 0 = fully inhibited enzyme, 1 = untreated enzyme; activation factor at 5 µM; 96,000 tested, under 10 active;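 active means activation factor of at least 2 at 5 µM in the primary screen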
PostGolgi yeast: phenotypic screen on post-Golgi transport, primary screen; post-Golgi transport phenotypic cell assay; inhibition, % at 10 µM; hit rate 0.9% among 98,000; AID 739, 2007;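 further: yeast cells grown in 1536-well plates; yeast grown about 18 h at 30C before absorbance read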
Each line names hits and unclear results; the compound was inactive in the other large screens. Unless noted, no stated cut-off is given here; in the data, active means inhibition above about 30%; inactive means the rest.

CNC(=O)c1ccc(OCc2ccccc2)c(OC)c1	none
CCOc1ccc2[nH]c(=O)c(CN(Cc3ccco3)C(CC)c3nnnn3Cc3ccccc3)cc2c1 (stereo not given)	none
Cc1ccc(-c2nnc(-c3ccc(NC(=O)Cc4cccs4)cc3)o2)cc1	CYP2C19 inh 53, CYP2C9 inhib 84
CCOP(=O)(O)c1ccccc1OCCOc1ccccc1P(=O)(O)OCC	none
O=C(Cc1cccs1)Nc1ccccc1C(=O)O	none
CCCCN(CC(=O)Nc1c(C)cccc1CC)C(=O)SCC	CYP2C19 inh 71
COc1ccccc1N(CC(=O)N/N=C/c1ccc(OCC(=O)NCc2ccco2)cc1)S(=O)(=O)c1ccc(C)cc1	CYP2C19 inh 89, CYP2C9 inhib 96
OC(COc1ccccc1)CN1CCN(c2ncccn2)CC1 (stereo not given)	none
CCOc1ccccc1NC(=O)CSc1ccccc1	CYP2C19 inh 51, CYP2C9 act 3.6
Cc1ccc2cc(C(c3nnnn3CC3CCCO3)N3CCc4ccccc4C3)c(=O)[nH]c2c1 (stereo not given)	PostGolgi ctrl 42.2, CYP2C9 inhib 70.9
COc1ccc(CNC(=O)CN2CCC(C(=O)c3ccc(OC)cc3)CC2)cc1	CYP2C19 inh 63.0, CYP2C9 inhib 70.2
Cc1ccc(OCCSc2ncnc3sc(C)c(C)c23)cc1C	none
COc1cccc(C2CC(c3ccccc3C)n3nc(N)nc3N2)c1 (stereo not given)	none
CCOC(=O)c1cnc(SCC(C)C)nc1N	CYP2C19 inh 50
O=C(CN1CCN(Cc2ccccc2F)C1=O)NCc1cccnc1	none
O=C1CCCC2=C1C1(CCCCC1)N=C(Nc1nc3ccccc3s1)N2	PostGolgi ctrl 33
CC(C)CCOc1ccc(Cl)cc1CN1CCOCC1	CYP2C19 inh 56, PostGolgi ctrl 37, PostGolgi yeast 32
COc1ccc2[nH]c(=O)c(CN(Cc3ccccc3)Cc3nnnn3CC3CCCO3)cc2c1 (stereo not given)	CYP2C19 inh 72
N#CC1(C#N)CC(C=O)=C(N)C1(C#N)CC(=O)c1ccc(F)cc1 (stereo not given)	none
COc1cc2cc(Br)cc(Br)c2nc1C	none
Cc1sc2nc(SCC(=O)NCc3ccco3)n(-c3ccccc3)c(=O)c2c1C	none
O=C(O)CCC(=O)N1CCc2cc(S(=O)(=O)NC3CCCC3)ccc21	none
CN(Cc1ccccc1)S(=O)(=O)c1ccc(NC(=O)C2CCCO2)cc1 (stereo not given)	CYP2C9 inhib 55
c1ccc(-c2nc3ccccc3c3nncn23)cc1	none
CCOC(=O)N1CCC(NC(=O)c2cc(C)c3c(C)nn(-c4ccccc4)c3n2)CC1	none
O=C(NCc1ccccc1)c1ccc(CS(=O)(=O)c2ccccc2)o1	none
Cc1nn(CC(=O)NCc2cccnc2)c(=O)c2ccccc12	none
CC(C)CNc1nc(=S)nc(N(C)C)[nH]1	none
CCOC(=O)c1cnn(-c2ccccc2)c1NC(=O)c1ccccc1	none
O=C(NCc1ccc(Cl)cc1)c1cc(-c2cccs2)on1	CYP2C19 inh 51.0, CYP2C9 inhib 59.5
COc1cccc(C(c2sc3nc(C)nn3c2O)N2CCN(c3ccccc3F)CC2)c1 (stereo not given)	none (no result: CYP2C19 inh, CYP2C9 act, CYP2C9 inhib, CYP2C19 act)
COc1ccc(C(=O)N2CCCC(c3ccccc3)C2)cc1 (stereo not given)	CYP2C19 inh 95
CCCOc1ccc(C2C(C(=O)c3ccco3)=C(O)C(=O)N2CCCn2ccnc2)cc1 (stereo not given)	CYP2C9 inhib 61
CC(=O)c1cccc(N(CC(=O)Nc2ccc(F)cc2F)S(C)(=O)=O)c1	CYP2C19 inh 76
CCCn1nc(C(=O)Nc2ccc(S(=O)(=O)Nc3nccs3)cc2)c2ccccc2c1=O	CYP2C9 inhib 60
O=S(=O)(c1cc(Cl)ccc1Br)N1CCOCC1	CYP2C9 act 2.9
